Residue numbers refer to the chain shown, from its start. Whole data set: some 16,000 sequences, median “ka relative to ugcaugu” near 0.0091, cut for the highest 2% near 0.032. The list comes from a sample in which the highest values are over-represented; it also holds similar and randomly drawn sequences.
T1: RBFOX1 RRM (Homo sapiens, UniProt Q9NWB1 109-208)
T1 sequence: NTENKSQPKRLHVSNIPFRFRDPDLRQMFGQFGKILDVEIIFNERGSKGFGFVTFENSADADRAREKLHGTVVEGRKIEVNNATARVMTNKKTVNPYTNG

B1: GAGUCGU (DNA:RNA)
RNA: GGGAGACCGGAAUUCAGAUUGUCCGAGUCGUUUAAAUCCCGUCGUAGCCACCA
DNA 1: CAATCTGAATTCCGGTCTCCC
DNA 2: TGGTGGCTACGACGGGATT
B2: AUGCAAU (DNA:RNA)
RNA: B1 RNA with G25A, A26U, U28C, C29A, G30A
DNA 1: CAATCTGAATTCCGGTCTCCC
DNA 2: TGGTGGCTACGACGGGATT
B3: AGAUGAG (DNA:RNA)
RNA: B1 RNA with G25A, A26G, G27A, C29G, G30A, U31G
DNA 1: CAATCTGAATTCCGGTCTCCC
DNA 2: TGGTGGCTACGACGGGATT
B4: ACGGGCC (DNA:RNA)
RNA: B1 RNA with G25A, A26C, U28G, C29G, G30C, U31C
DNA 1: CAATCTGAATTCCGGTCTCCC
DNA 2: TGGTGGCTACGACGGGATT
B5: UGCCUCC (DNA:RNA)
RNA: GGGAGACCGGAAUUCAGAUUGUCCUGCCUCCUUAAAUCCCGUCGUAGCCACCA
DNA 1: CAATCTGAATTCCGGTCTCCC
DNA 2: TGGTGGCTACGACGGGATT
B6: UGCUGCC (DNA:RNA)
RNA: B5 RNA with C28U, U29G
DNA 1: CAATCTGAATTCCGGTCTCCC
DNA 2: TGGTGGCTACGACGGGATT
B7: UGCCUUG (DNA:RNA)
RNA: B5 RNA with C30U, C31G
DNA 1: CAATCTGAATTCCGGTCTCCC
DNA 2: TGGTGGCTACGACGGGATT
B8: UAGUAGG (DNA:RNA)
RNA: B1 RNA with G25U, C29A, U31G
DNA 1: CAATCTGAATTCCGGTCTCCC
DNA 2: TGGTGGCTACGACGGGATT
B9: GGUGUGU (DNA:RNA)
RNA: B1 RNA with A26G, G27U, U28G, C29U
DNA 1: CAATCTGAATTCCGGTCTCCC
DNA 2: TGGTGGCTACGACGGGATT
B10: GGGGUGU (DNA:RNA)
RNA: B1 RNA with A26G, U28G, C29U
DNA 1: CAATCTGAATTCCGGTCTCCC
DNA 2: TGGTGGCTACGACGGGATT
B11: CGGUGUU (DNA:RNA)
RNA: B1 RNA with G25C, A26G, C29G, G30U
DNA 1: CAATCTGAATTCCGGTCTCCC
DNA 2: TGGTGGCTACGACGGGATT
B12: CGGGUGU (DNA:RNA)
RNA: B1 RNA with G25C, A26G, U28G, C29U
DNA 1: CAATCTGAATTCCGGTCTCCC
DNA 2: TGGTGGCTACGACGGGATT
B13: GGGUGUU (DNA:RNA)
RNA: B1 RNA with A26G, C29G, G30U
DNA 1: CAATCTGAATTCCGGTCTCCC
DNA 2: TGGTGGCTACGACGGGATT
B14: CCCGGGU (DNA:RNA)
RNA: B1 RNA with G25C, A26C, G27C, U28G, C29G
DNA 1: CAATCTGAATTCCGGTCTCCC
DNA 2: TGGTGGCTACGACGGGATT
B15: AUAGGCC (DNA:RNA)
RNA: B5 RNA with U25A, G26U, C27A, C28G, U29G
DNA 1: CAATCTGAATTCCGGTCTCCC
DNA 2: TGGTGGCTACGACGGGATT
B16: CCAGAGA (DNA:RNA)
RNA: B1 RNA with G25C, A26C, G27A, U28G, C29A, U31A
DNA 1: CAATCTGAATTCCGGTCTCCC
DNA 2: TGGTGGCTACGACGGGATT
B17: CUCCCAU (DNA:RNA)
RNA: B1 RNA with G25C, A26U, G27C, U28C, G30A
DNA 1: CAATCTGAATTCCGGTCTCCC
DNA 2: TGGTGGCTACGACGGGATT
B18: UUUCACC (DNA:RNA)
RNA: B5 RNA with G26U, C27U, U29A
DNA 1: CAATCTGAATTCCGGTCTCCC
DNA 2: TGGTGGCTACGACGGGATT
B19: GUAAUGA (DNA:RNA)
RNA: B1 RNA with A26U, G27A, U28A, C29U, U31A
DNA 1: CAATCTGAATTCCGGTCTCCC
DNA 2: TGGTGGCTACGACGGGATT
B20: GGGAUGA (DNA:RNA)
RNA: B1 RNA with A26G, U28A, C29U, U31A
DNA 1: CAATCTGAATTCCGGTCTCCC
DNA 2: TGGTGGCTACGACGGGATT
B21: CGGAUGA (DNA:RNA)
RNA: B1 RNA with G25C, A26G, U28A, C29U, U31A
DNA 1: CAATCTGAATTCCGGTCTCCC
DNA 2: TGGTGGCTACGACGGGATT
B22: GAAAUGA (DNA:RNA)
RNA: B1 RNA with G27A, U28A, C29U, U31A
DNA 1: CAATCTGAATTCCGGTCTCCC
DNA 2: TGGTGGCTACGACGGGATT
B23: GGAUGAA (DNA:RNA)
RNA: B1 RNA with A26G, G27A, C29G, G30A, U31A
DNA 1: CAATCTGAATTCCGGTCTCCC
DNA 2: TGGTGGCTACGACGGGATT
B24: GGAAUGA (DNA:RNA)
RNA: B1 RNA with A26G, G27A, U28A, C29U, U31A
DNA 1: CAATCTGAATTCCGGTCTCCC
DNA 2: TGGTGGCTACGACGGGATT
B25: UCACGAG (DNA:RNA)
RNA: B5 RNA with G26C, C27A, U29G, C30A, C31G
DNA 1: CAATCTGAATTCCGGTCTCCC
DNA 2: TGGTGGCTACGACGGGATT
B26: GCGUGGA (DNA:RNA)
RNA: B1 RNA with A26C, C29G, U31A
DNA 1: CAATCTGAATTCCGGTCTCCC
DNA 2: TGGTGGCTACGACGGGATT
B27: GGAAGUG (DNA:RNA)
RNA: B1 RNA with A26G, G27A, U28A, C29G, G30U, U31G
DNA 1: CAATCTGAATTCCGGTCTCCC
DNA 2: TGGTGGCTACGACGGGATT
B28: GGCACGU (DNA:RNA)
RNA: B1 RNA with A26G, G27C, U28A
DNA 1: CAATCTGAATTCCGGTCTCCC
DNA 2: TGGTGGCTACGACGGGATT
B29: GGGCACC (DNA:RNA)
RNA: B5 RNA with U25G, C27G, U29A
DNA 1: CAATCTGAATTCCGGTCTCCC
DNA 2: TGGTGGCTACGACGGGATT
B30: UGGCAGA (DNA:RNA)
RNA: B5 RNA with C27G, U29A, C30G, C31A
DNA 1: CAATCTGAATTCCGGTCTCCC
DNA 2: TGGTGGCTACGACGGGATT
B31: AGGCACG (DNA:RNA)
RNA: B5 RNA with U25A, C27G, U29A, C31G
DNA 1: CAATCTGAATTCCGGTCTCCC
DNA 2: TGGTGGCTACGACGGGATT
B32: AGCCACG (DNA:RNA)
RNA: B5 RNA with U25A, U29A, C31G
DNA 1: CAATCTGAATTCCGGTCTCCC
DNA 2: TGGTGGCTACGACGGGATT
B33: ACGUCGU (DNA:RNA)
RNA: B1 RNA with G25A, A26C
DNA 1: CAATCTGAATTCCGGTCTCCC
DNA 2: TGGTGGCTACGACGGGATT
B34: UGGCACG (DNA:RNA)
RNA: B5 RNA with C27G, U29A, C31G
DNA 1: CAATCTGAATTCCGGTCTCCC
DNA 2: TGGTGGCTACGACGGGATT
B35: GGGCACG (DNA:RNA)
RNA: B5 RNA with U25G, C27G, U29A, C31G
DNA 1: CAATCTGAATTCCGGTCTCCC
DNA 2: TGGTGGCTACGACGGGATT
B36: GGGGCAC (DNA:RNA)
RNA: B1 RNA with A26G, U28G, G30A, U31C
DNA 1: CAATCTGAATTCCGGTCTCCC
DNA 2: TGGTGGCTACGACGGGATT
B37: ACCACGU (DNA:RNA)
RNA: B1 RNA with G25A, A26C, G27C, U28A
DNA 1: CAATCTGAATTCCGGTCTCCC
DNA 2: TGGTGGCTACGACGGGATT
B38: AGGCACC (DNA:RNA)
RNA: B5 RNA with U25A, C27G, U29A
DNA 1: CAATCTGAATTCCGGTCTCCC
DNA 2: TGGTGGCTACGACGGGATT
B39: UGGCACC (DNA:RNA)
RNA: B5 RNA with C27G, U29A
DNA 1: CAATCTGAATTCCGGTCTCCC
DNA 2: TGGTGGCTACGACGGGATT

molecular target: T1, RBFOX1 RRM; experiment: EMSA; HiTS-Eq, 1 nM pool, 10 min; buffer printed only for the single-RNA assays: 10 mM Tris pH 7.5, 150 mM NaCl, 3.4 mM EDTA, 0.001% NP-40, 30 C; conditions: tags: His6 N-terminal (pET28a); label: 5' 32P
Outline: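 Purified RbFox RRM, wild type or mutant, was incubated for 10 min in 50 µL with 1 nM of a 5′-radiolabelled RNA pool carrying 7 randomized nucleotides, whose flanks were annealed to DNA oligonucleotides, over a series of increasing protein concentrations. Unbound RNA was resolved on 8% native PAGE, cut out, reverse-transcribed, barcoded by PCR and sequenced on an Illumina HiSeq 2500. Relative association constants were derived from changes in read counts for each RNA species versus the control reaction and normalised to the cognate motif.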

Binder	binding signal
B1	0.0129 KA relative to UGCAUGU
B2	0.00453 KA relative to UGCAUGU
B3	0.0142 KA relative to UGCAUGU
B4	0.0142 KA relative to UGCAUGU
B5	0.00846 KA relative to UGCAUGU
B6	0.0265 KA relative to UGCAUGU
B7	0.0505 KA relative to UGCAUGU
B8	0.00933 KA relative to UGCAUGU
B9	0.0173 KA relative to UGCAUGU
B10	0.038 KA relative to UGCAUGU
B11	0.0192 KA relative to UGCAUGU
B12	0.0321 KA relative to UGCAUGU
B13	0.0233 KA relative to UGCAUGU
B14	0.00573 KA relative to UGCAUGU
B15	0.0113 KA relative to UGCAUGU
B16	0.0103 KA relative to UGCAUGU
B17	0.00325 KA relative to UGCAUGU
B18	0.00771 KA relative to UGCAUGU
B19	0.0136 KA relative to UGCAUGU
B20	0.0379 KA relative to UGCAUGU

Binder	binding signal
B21	0.0221 KA relative to UGCAUGU
B22	0.0134 KA relative to UGCAUGU
B23	0.0174 KA relative to UGCAUGU
B24	0.0487 KA relative to UGCAUGU
B25	0.0108 KA relative to UGCAUGU
B26	0.0179 KA relative to UGCAUGU
B27	0.0211 KA relative to UGCAUGU
B28	0.0321 KA relative to UGCAUGU
B29	0.0223 KA relative to UGCAUGU
B30	0.0265 KA relative to UGCAUGU
B31	0.0414 KA relative to UGCAUGU
B32	0.00567 KA relative to UGCAUGU
B33	0.00803 KA relative to UGCAUGU
B34	0.0541 KA relative to UGCAUGU
B35	0.0317 KA relative to UGCAUGU
B36	0.0252 KA relative to UGCAUGU
B37	0.00412 KA relative to UGCAUGU
B38	0.00933 KA relative to UGCAUGU
B39	0.0134 KA relative to UGCAUGU
